In ChEMBL document CHEMBL3433997, “St. Jude Leishmania screening dataset” (2016):

Molecular target: Solute carrier family 2, facilitated glucose transporter member 1 (Homo sapiens) (UniProt P11166)
Test: ST_JUDE_LEISH: Cytotoxicity at 2uM final concentration against transgenic Leishmania Mexicana promastigotes LmGLUT1 that are glucose transport deficient and complemented with the human glucose transporter GLUT1. Activity is measured by DNA content using SYBR green in vitro
Format: functional

Chain of Solute carrier family 2, facilitated glucose transporter member 1 (Homo sapiens) (P11166 whole entry): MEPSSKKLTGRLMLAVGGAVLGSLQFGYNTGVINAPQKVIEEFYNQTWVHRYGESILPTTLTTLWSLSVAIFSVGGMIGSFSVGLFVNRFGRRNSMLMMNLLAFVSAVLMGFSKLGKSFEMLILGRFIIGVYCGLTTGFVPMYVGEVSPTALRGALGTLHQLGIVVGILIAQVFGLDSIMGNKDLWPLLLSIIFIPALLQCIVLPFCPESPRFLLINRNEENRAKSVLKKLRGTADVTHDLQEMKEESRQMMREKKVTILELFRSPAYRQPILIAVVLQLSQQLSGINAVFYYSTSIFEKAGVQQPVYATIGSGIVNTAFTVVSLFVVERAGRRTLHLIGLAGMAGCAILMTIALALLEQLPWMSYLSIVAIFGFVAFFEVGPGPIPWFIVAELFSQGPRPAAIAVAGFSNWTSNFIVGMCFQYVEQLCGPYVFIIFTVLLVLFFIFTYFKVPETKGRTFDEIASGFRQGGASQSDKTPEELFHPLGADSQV

SMILES	inhibition [%]
COc1ccc2nccc([C@@H](O)CN3CCC(NCCOc4c(C)cccc4F)CC3)c2c1	5.89
CCCCN(CCCC)CCC(O)C(=Cc1ccc(Cl)cc1Cl)c1ccc(C(F)(F)F)cc1N (stereo not given)	-0.65
CCc1sc(N2CCC(C)CC2)nc1C(=O)Nc1ccc(F)cc1C(F)(F)F	2.29
CS(=O)(=O)c1cccc2sc(N3CCN(C(=O)c4ccc([N+](=O)[O-])o4)CC3)nc12	35.6
Cc1[nH]c2c(C)cccc2c1C1CCN(CCC2CCN(C(=O)/C=C/c3ccc(Cl)c(Cl)c3)CC2)CC1	3.84
OCC1CCN(Cc2ccc(-c3ccc(-c4nc5cc(C(F)(F)F)ccc5[nH]4)cc3)cc2)CC1	5.9
CCSc1ccccc1CON1C(=N)N=C(N)NC1(C)C	15.4
COc1cc2nc(N(C)Cc3cccc(I)c3)nc(N)c2cc1OC	4.75
O=C(NCc1ccco1)c1ccc(CN2CCN(C(c3ccccc3)c3ccccc3)CC2)cc1	7.85
Cc1ccc(O)cc1Nc1ccnc2cc(-c3csc(CN4CCN(C)CC4)n3)ccc12	8.26
CC(=O)c1c(Nc2c(C)cc(C)cc2C)oc(C)cc1=O	3.7
CC(C)C[C@H]1C(=O)N[C@H](C2Cc3ccccc3C2)C(=O)N1[C@@H](C(=O)Nc1ccccc1OCc1ccccc1)c1ccc(F)cc1F	0.86
CCOC(=O)C(NC(=O)c1ccc([N+](=O)[O-])o1)C(C)C (stereo not given)	-1.7
COc1ccc(C(=O)CCC(=O)N(Cc2ccc(-c3ccc(CNCCc4ccc(S(C)(=O)=O)cc4)cn3)cc2)Cc2ccc3c(c2)OCO3)cc1F	1.12
CN(C)C(=O)c1ccc(CN(Cc2cccc(OC(C)(C)C)c2)Cc2ccc3c(c2)OCCO3)cc1	0.24
COc1ccc(CN2CCCN(Cc3cccc(C(=O)Nc4ccc(C)c(F)c4)c3)CC2)cc1	0.27
CCC[C@@H]([C@@H](CC1CCC(C)CC1)C(=O)N[C@@H](CCCCNC(=O)c1ccccn1)C(=O)Nc1nccs1)N(O)C=O (stereo not given in full)	2.27
COc1cc(Cc2c(C)nc3nc(N)nc(N)c3c2C)c(Br)c(OC)c1OC	5.54
O=C(/C=C/c1ccccc1Cl)Nc1ccc(Br)c(OCCN2CCCCC2)c1	2.43
COCCn1c(-c2cccc(Cl)c2)nn(-c2ccc([N+](=O)[O-])cc2Cl)c1=S	4.03

SMILES	inhibition [%]
Oc1cc(Nc2ccnc3cc(-c4cccc(CN5CCOCC5)c4)ccc23)c(F)cc1Cl	4.47
CC(C)C[C@@H](NC(=O)OC(C)(C)C)C(=O)Nc1ccc(Cc2ccc(NC(=O)[C@@H](CC(C)C)NC(=O)OC(C)(C)C)cc2)cc1	3.6
c1ccc(CN2CCC(NCc3ccccc3-c3cccc(CNCc4ccc5c(c4)OCO5)c3)CC2)cc1	-2.53
NCC1CCCN1Cc1ccc(-c2ccc(-c3nc4cc(F)ccc4[nH]3)cc2)cc1 (stereo not given)	8.49
CCN(CC)CCNc1ccnc2[nH]c3ccc(C)cc3c12	0.06
FC(F)(F)c1ccccc1OCc1cc(-c2ccncc2)c(COc2ccccc2C(F)(F)F)cc1C1=CCNCC1	2.44
COc1ccc2nccc(N3CCC(NCCNCc4ccc5c(n4)NC(=O)CO5)C3)c2n1 (stereo not given)	1.29
CC1(C)NC(N)=NC(=N)N1OCc1ccc(-c2ccccc2)cc1	6.01
CC(C)(C)OC(=O)n1cc(C2CCN(CCCC34CCCc5cccc(c53)NC4=O)CC2)c2ccncc21 (stereo not given)	-0.89
O=C(NNC(=O)c1ccc(CN2CCC(c3nc4ccccc4[nH]3)CC2)cc1)Nc1ccc(Oc2ccccc2)cc1	2.4
COc1ccc(CN2CCN(C(=O)c3cccs3)CC2)c(O)c1	10.5
N/C(=N\c1cccc(Cc2ccccc2)n1)NCc1ccccc1	2.04
CC(C)N1CCN(C(CN2CCN(CCCOc3cccc4ccccc34)CC2)c2ccc(F)cc2)CC1 (stereo not given)	-1.68
O=C(NCCCCCN1CCC(c2c[nH]c3ccccc23)CC1)Nc1cccc(I)c1	14.6
Cc1nccn1Cc1cc(C(C)(C)C)c(O)c(C(C)(C)C)c1	3.44
N#Cc1ccc(N(CCNS(=O)(=O)c2cc(Br)c(Cl)s2)Cc2ccccc2C(F)(F)F)cc1C(F)(F)F	3.37
O=C(CSc1nnc(O)n1Cc1ccccc1)Nc1ccccc1-c1ccccc1	5.26
NS(=O)(=O)c1ccc(Nc2nccc(-c3c(-c4cccc(NC(=O)c5c(F)cccc5F)c4)nn4ccccc34)n2)cc1	11.8
Cc1cccc2nc(-c3ccc(-c4cccc(NC(=O)CN5CCN(C)CC5)c4)s3)[nH]c12	-0.82
COc1cc2nccc(Nc3cccc(Oc4ccccc4)c3)c2cc1OC	12.8
